Tests used:
Test in all cases: PBM binding z-score (relative to random genomic background probes); higher = stronger binding; sequences stand for … in GC…GCGATTGACAGCGTAGAATGAAGG
[1] = system: FXR:RXRa (NR concentration 270 nM, RXRa partner concentration 90 nM)
How it was run: (§1)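 On custom Agilent 4×180K arrays, double-stranded probes with 34-nt variable regions carried direct-repeat seeds, single-nucleotide variants, half-site ablations or random human genomic background. Ligand-free nuclear receptor dimers were applied for 1 h, and binding was read with antibodies against each partner (one per run). Binding z-scores come from regression-normalized fluorescence, with the random background probes as reference.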

[2] = system: LXRa:RXRa (NR concentration 270 nM, RXRa partner concentration 90 nM)
How it was run: as §1

[3] = system: LXRa homodimer (NR concentration 270 nM)
How it was run: as §1

[4] = system: LXRb:RXRa (NR concentration 270 nM, RXRa partner concentration 90 nM)
How it was run: as §1

[5] = system: LXRb homodimer (NR concentration 270 nM)
How it was run: as §1

[6] = system: PPARa:RXRa (NR concentration 270 nM, RXRa partner concentration 90 nM)
How it was run: as §1

[7] = system: PPARg:RXRa (NR concentration 180 nM, RXRa partner concentration 90 nM)
How it was run: as §1

[8] = system: PPARg:RXRa 270nM:90nM, anti-RXR (NR concentration 270 nM, RXRa partner concentration 90 nM)
How it was run: as §1

[9] = system: PPARg:RXRa 30nM:10nM, anti-RXR (NR concentration 30 nM, RXRa partner concentration 10 nM)
How it was run: as §1

[10] = system: PPARg:RXRa 90nM:30nM, anti-RXR (NR concentration 90 nM, RXRa partner concentration 30 nM)
How it was run: as §1

[11] = system: PPARg:RXRa DBDmut IVT, anti-RXR (DBD mutation: RXRa K156A/R161A, NR concentration 270 nM, RXRa partner concentration 90 nM)
How it was run: as §1

[12] = system: PPARg:RXRa IVT, anti-PPARg (NR concentration 270 nM, RXRa partner concentration 90 nM)
How it was run: as §1

[13] = system: PPARg DBDmut:RXRa IVT, anti-PPARg (DBD mutation: PPARg1 K132A/R137A, NR concentration 270 nM, RXRa partner concentration 90 nM)
How it was run: as §1

[14] = system: PPARg DBDmut IVT, anti-PPARg (DBD mutation: PPARg1 K132A/R137A, NR concentration 270 nM)
How it was run: as §1

[15] = system: PPARg homodimer (NR concentration 180 nM)
How it was run: as §1

[16] = system: PXR:RXRa (NR concentration 270 nM, RXRa partner concentration 90 nM)
How it was run: as §1

[17] = system: PXR homodimer (NR concentration 270 nM)
How it was run: as §1

[18] = system: RARa:RXR (NR concentration 270 nM, RXRa partner concentration 90 nM)
How it was run: as §1

[19] = system: RARa homodimer (NR concentration 270 nM)
How it was run: as §1

[20] = system: RARb:RXRa (NR concentration 270 nM, RXRa partner concentration 90 nM)
How it was run: as §1

Sequence	PBM binding z-score [1]	PBM binding z-score [2]	PBM binding z-score [3]	PBM binding z-score [4]	PBM binding z-score [5]	PBM binding z-score [6]	PBM binding z-score [7]	PBM binding z-score [8]	PBM binding z-score [9]	PBM binding z-score [10]	PBM binding z-score [11]	PBM binding z-score [12]	PBM binding z-score [13]	PBM binding z-score [14]	PBM binding z-score [15]	PBM binding z-score [16]	PBM binding z-score [17]	PBM binding z-score [18]	PBM binding z-score [19]	PBM binding z-score [20]
TCTTGTAGATCAACAGGATGTTAAGAAAGATCGA	0.365	0.173	-0.3	0.12	-0.659	0.612	0.227	1.3	2.66	1.97	1.7	0.652	0.783	1.26	-0.565	0.147	-0.381	0.44	0.0345	-0.191
TCTTGTAGATCAGCAGGTTGAGAAAGCTGGCCAA	0.242	0.0309	-0.346	-0.0211	-0.546	0.457	-0.781	1.1	2.58	1.75	1.7	-0.16	-1.19	-1.18	-0.343	0.181	-0.51	0.426	-0.127	-0.0315
AGAATGACGTTAAGATCAGGGAAACAGAATACAT	-0.19	-0.216	-0.265	-0.142	-0.294	-0.223	0.69	-0.0483	0.359	0.136	-0.994	-0.522	-0.562	0.191	-0.654	-0.527	0.305	-0.498	0.719	-0.268
TCATATAGGTAAATGCTAGGTGAAAATCCGATCT	0.903	0.851	0.275	0.71	0.611	1.17	0.91	1.95	4.01	3.06	3.71	2.37	1.79	1.14	1.06	0.505	0.518	0.922	1.61	0.432
AGAATGAGGTTATACGTAGAGCAGGGAAGAAAGT	2.07	1.8	-0.116	1.59	0.336	2.98	1.76	2.08	0.738	1.52	3.85	2.15	1.23	1.06	1.79	1.13	0.781	1.57	0.0508	1.51
TCATATAGGTAAAAGGTGCAAGTCGGTGTGGTAA	1.29	1.09	0.188	1.25	0.0143	3.34	5.37	5.97	5.85	6.52	4.71	3.76	0.923	0.831	1.63	0.954	0.487	0.733	1.23	0.917
CCGACTGGGGCAAAGATTACCATACTCAGTACGA	-0.494	-0.583	-0.45	-0.138	-1.19	1.89	4.52	5.48	3.98	6.06	4.42	3.1	-0.00287	-0.543	0.462	-0.644	-0.342	-0.848	-0.293	0.284
CCTGCTAGGTCATGGTCATCTAATCTACAGTATG	3.56	2.73	0.055	1.89	-0.408	3.6	2.73	3.03	0.662	1.85	4.28	3.88	0.258	0.159	1.51	1.53	-0.321	2.23	0.16	3.76
CGAACTAGGTCATCCAGGACAGGGAATACATTGA	4.45	2.35	0.51	1.85	0.035	4.75	7.8	6.18	3.9	5.82	7.79	8.34	3.98	2.59	1.77	1.6	0.593	2.36	0.244	3.78
TAGCCTGGGTCAGATCGGGCCAGTATACGCTATA	1.63	0.208	-0.918	0.153	-0.84	1.32	0.579	0.64	-0.488	0.167	-0.428	0.885	-0.83	-0.762	-0.849	0.931	-0.947	0.69	-0.739	2.33
TAGCCTAGGTCATGCGGACCAGTATAGTGTCGGC	3.93	3	0.318	1.59	-0.198	3.33	1.99	2.5	0.202	1.38	1.69	2.81	-0.0719	-0.526	0.843	1.31	-0.745	2.2	-0.507	3.65
ATCTCTAGGTGAAGTTCAGTGAAAGATCGATAGA	0.465	0.465	0.0389	0.0201	0.118	1.88	1.57	1.74	0.453	1.35	4.94	4.09	1.05	1.05	0.329	0.872	0.828	0.684	0.618	1.7
AGAATGAGGTTATTAAGATCAGGGAGTTGCGGTC	1.77	1.34	0.175	1.29	0.183	2.49	1.37	2.07	0.61	1.5	3.18	2.67	0.214	0.57	0.895	1.46	0.973	1.44	0.946	1.4
ACAGACAGGTGAGTGAAGGGAACTCAGCTGGACG	0.599	0.176	-0.538	-0.538	-0.387	-0.171	0.513	-0.458	-0.652	-0.465	0.124	0.352	-0.265	-0.714	-0.397	-0.572	-0.37	-0.456	-0.307	0.438
GGAACGAGGGCATTCGAGTTGAGAGCATGGCGAT	1.64	1.88	-0.277	0.172	-0.777	1.5	0.715	1.11	-0.289	0.498	3.26	2.42	-0.0251	-0.828	-0.126	3.24	0.951	0.847	-0.731	1.99
